From PubChem BioAssay AID1159580 (chemical genetic matrix, 2015)
Out of some 5,500 compounds screened, about 2,000 (36%) were called active. Roughly 18% stayed inconclusive and do not appear here. Cut-off read from the data, not from the text of the source: active = normalized growth mostly below about 0.91 (no sharp cut-off); inconclusive = no clear call, values can overlap the other calls; inactive = mostly above about 0.92. This is one part of the list.

Assay: chemical genetic growth profiling, strain panel (AID 1159580);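 note: tested at 20 µM; growth read once vehicle control cultures reached saturation at 30 °C; 1 = growth at the plate median or of vehicle wells; lower values mean less growth of the strain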
Settings: S. cerevisiae deletion strains, growth OD

Measured: normalized growth

COC(=O)[C@H]1[C@H]2C[C@H]3c4[nH]c5ccccc5c4CCN3C[C@H]2CC[C@@H]1O
inactive: locus YAL013W, strain DEP1, active compounds read low 0.998 | locus YBR021W, strain FUR4, active compounds read low 1 | locus YBR229C, strain ROT2, active compounds read low 1.01 | locus YCL029C, strain bik1, active compounds read low 1 | locus YDL035C, strain GPR1, active compounds read low 1.01 | locus YDL074C, strain BRE1, active compounds read low 1.02 | locus YDL101C, strain DUN1, active compounds read low 1.01 | locus YDL134C, strain PPH21, active compounds read low 1.01 | locus YDL185W, strain tfp1, active compounds read low 1.01 | locus YDL192W, strain arf1, active compounds read low 1 | locus YDR101C, strain arx1, active compounds read low 1.01 | locus YDR150W, strain NUM1, active compounds read low 1.01 | locus YDR162C, strain NBP2, active compounds read low 1.01 | locus YDR318W, strain mcm21, active compounds read low 1 | locus YDR388W, active compounds read low 1 | locus YDR502C, strain sam2, active compounds read low 1.01 | locus YEL061C, strain CIN8, active compounds read low 1.01 | locus YER110C, active compounds read low 1 | locus YER155C, strain BEM2, active compounds read low 1.01 | locus YER167W, strain BCK2, active compounds read low 1.01 | locus YGL078C, strain dbp3, active compounds read low 1.01 | locus YGL086W, strain mad1, active compounds read low 1.01 | locus YGL248W, strain PDE1, active compounds read low 1.01 | locus YGR135W, strain pre9, active compounds read low 0.988 | locus YGR229C, strain SMI1, active compounds read low 1.01 | locus YGR252W, strain gcn5, active compounds read low 0.977 | locus YHR030C, strain SLT2, active compounds read low 1.01 | locus YHR079C, strain IRE1 (second series), active compounds read low 1 | locus YHR094C, strain hxt1, active compounds read low 1 | locus YHR129C, strain ARP1, active compounds read low 1.01 | locus YHR200W, strain rpn10, active compounds read low 1.01 | locus YIL066C, strain RNR3, active compounds read low 1.02 | locus YIL073C, strain SPO22, active compounds read low 1 | locus YIL125W, strain kgd1, active compounds read low 0.999 | locus YIR030C, strain dcg1, active compounds read low 0.999 | locus YJL095W, strain BCK1, active compounds read low 1.02 | locus YJL134W, strain LCB3, active compounds read low 1.01 | locus YJL168C, strain set2, active compounds read low 0.998 | locus YJL187C, strain SWE1 (second series), active compounds read low 1.03 | locus YJR043C, strain POL32, active compounds read low 1.02 | locus YKL009W, strain mrt4, active compounds read low 1 | locus YKL068W, active compounds read low 0.993 | locus YKL085W, strain MDH1 (second series), active compounds read low 1.01 | locus YKL085W, strain MDH1, active compounds read low 1.01 | locus YKL190W, strain CNB1, active compounds read low 1.01 | locus YKR001C, strain vps1, active compounds read low 1.02 | locus YLR039C, strain RIC1, active compounds read low 1.08 | locus YLR058C, strain SHM2, active compounds read low 1.02 | locus YLR102C, strain apc9, active compounds read low 1 | locus YLR262C, strain YPT6, active compounds read low 1.08 | locus YLR268W, strain sec22, active compounds read low 1 | locus YLR330W, strain CHS5, active compounds read low 1.01 | locus YLR342W, strain FKS1 (second series), active compounds read low 0.984 | locus YLR371W, strain rom2, active compounds read low 0.999 | locus YLR418C, strain cdc73, active compounds read low 0.985 | locus YML016C, strain PPZ1, active compounds read low 1.01 | locus YML032C, strain rad52, active compounds read low 0.998 | locus YML124C, strain tub3, active compounds read low 0.993 | locus YMR078C, strain ctf18, active compounds read low 1.01 | locus YMR223W, strain ubp8, active compounds read low 0.992 | locus YMR263W, strain SAP30, active compounds read low 1.01 | locus YMR307W, strain GAS1, active compounds read low 0.95 | locus YNL067W, strain RPL9B, active compounds read low 1.02 | locus YNL233W, strain BNI4, active compounds read low 1.02 | locus YNL250W, strain rad50, active compounds read low 1.02 | locus YNL271C, strain bni1, active compounds read low 1.01 | locus YNL298W, strain CLA4, active compounds read low 0.988 | locus YNL307C, strain MCK1, active compounds read low 1.01 | locus YNR052C, strain pop2, active compounds read low 0.998 | locus YOL012C, strain htz1 0.805 | locus YOL147C, strain pex11, active compounds read low 1.01 | locus YOR061W, strain CKA2, active compounds read low 1.01 | locus YOR069W, strain VPS5, active compounds read low 1.01 | locus YOR136W, strain idh2, active compounds read low 0.998 | locus YOR144C, strain elg1, active compounds read low 1 | locus YOR184W, strain ser1, active compounds read low 1.01 | locus YOR316C, strain cot1, active compounds read low 1.01 | locus YPL241C, strain CIN2, active compounds read low 1.01 | locus YPR119W, strain clb2, active compounds read low 1 | locus YPR141C, strain kar3, active compounds read low 0.992 | locus YPR163C, strain tif3, active compounds read low 1.01 | locus YPR167C, strain met16, active compounds read low 1 | strain wtn01, active compounds read low 1.01
